ANO1 activ: activates or potentiates the mouse TMEM16A chloride channel; Q8BHY3; HEK293 TMEM16A/YFP-H148Q/I152L, iodide quench fluorescence; hits give low values; B-score at 10 µM; 0.3% of 340,000 active;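 active = fluorescence-ratio B-score plate-corrected deviation score at least 3 library SD below zero, with starting fluorescence score within 5 deviations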;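 note: channel opened by trigger with iodide after compound preincubation; score built on the fluorescence ratio of max minus min over baseline; more negative score means more quench and so TMEM16A activation or potentiation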
Target sequence (Q8BHY3 whole entry, looked up): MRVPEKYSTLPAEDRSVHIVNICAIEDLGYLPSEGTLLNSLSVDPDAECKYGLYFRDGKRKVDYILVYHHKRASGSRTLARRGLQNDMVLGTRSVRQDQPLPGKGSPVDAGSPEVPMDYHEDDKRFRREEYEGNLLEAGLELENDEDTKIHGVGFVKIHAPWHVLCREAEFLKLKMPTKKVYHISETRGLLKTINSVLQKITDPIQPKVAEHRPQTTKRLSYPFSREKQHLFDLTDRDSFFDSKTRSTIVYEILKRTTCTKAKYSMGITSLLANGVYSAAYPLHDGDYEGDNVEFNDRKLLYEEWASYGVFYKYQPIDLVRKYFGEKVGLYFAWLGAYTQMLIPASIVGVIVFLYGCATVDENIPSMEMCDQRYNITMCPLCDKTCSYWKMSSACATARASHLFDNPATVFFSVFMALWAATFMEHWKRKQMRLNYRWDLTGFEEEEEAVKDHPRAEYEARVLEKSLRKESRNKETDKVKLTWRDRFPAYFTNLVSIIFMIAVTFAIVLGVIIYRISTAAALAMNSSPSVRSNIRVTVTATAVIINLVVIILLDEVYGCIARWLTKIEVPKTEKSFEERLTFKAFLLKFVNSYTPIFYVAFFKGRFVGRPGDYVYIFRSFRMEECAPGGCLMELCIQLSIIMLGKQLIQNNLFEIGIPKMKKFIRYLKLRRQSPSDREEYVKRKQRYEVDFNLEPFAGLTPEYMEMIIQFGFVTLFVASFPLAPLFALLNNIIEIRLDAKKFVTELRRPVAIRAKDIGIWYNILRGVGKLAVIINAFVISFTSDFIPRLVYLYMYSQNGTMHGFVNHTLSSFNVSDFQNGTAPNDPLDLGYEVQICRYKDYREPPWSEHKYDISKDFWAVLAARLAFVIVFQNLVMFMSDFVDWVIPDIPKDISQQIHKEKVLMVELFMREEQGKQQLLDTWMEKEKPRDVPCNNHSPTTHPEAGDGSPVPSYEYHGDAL
CHT block: human CHT choline transport inhibition | B-score at 10 µM | Q9GZV3 | 0.86% of 310,000 active | CHT-expressing cells, membrane potential dye, choline response; hits give low values;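 active = B-score over 3 SD under the library average, and starting fluorescence ratio not unusually high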;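 note: choline stimulus applied at its EC90 after an EC20 pre-addition; B-score computed on integrated fluorescence ratio after choline addition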
ANO1 block: inhibitors of mouse TMEM16A calcium-activated chloride channel; 1.2% of 310,000 active; AID 588511; normalized B-score (activity score, 25-100; higher = stronger inhibition) at 10 µM; HEK293 TMEM16A/YFP iodide influx fluorescence, ionomycin; Q8BHY3;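 active = ratio plate-corrected score three or more library SD toward inhibition, starting fluorescence score within five deviations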;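 note: score derived from kinetic fluorescence span divided by baseline fluorescence per well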
IDE inh: inhibits human insulin-degrading enzyme in HEK cells; 0.41% of 320,000 active; P14735; FAbetaB cleavage, fluorescence polarization; inhibition, % at 5.59 µM;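 active = percent inhibition above the average of all tested compounds plus 3 SD, set per screening campaign, cut at about 16% in these data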;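 note: IDE supplied by intact live HEK cells; FP after avidin binding of uncleaved biotin substrate so inhibition keeps polarization high; 0% = DMSO wells and 100% = 60 µM reference IDE inhibitor Ii1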
IDE act: IDE (human) activation, cell-based. AID 493087. HEK cells, FAbeta-B cleavage, fluorescence polarization; 0% vehicle, 100% cell-free pure enzyme wells. P14735. activation, % at 5.96 µM. 0.073% of 340,000 active;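 active = activation above the mean of all tested compounds plus 3 SD, set per screening campaign, cut at about 17% in these data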
CHT PAM: allosterically activates the human high affinity choline transporter; 0.49% of 310,000 active; B-score at 10 µM; AID 488977; CHT-expressing cells, membrane potential dye, choline EC20; hits give high values; LV-AA mutant CHT in HEK293 cells; Q9GZV3;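 active = initial fluorescence not abnormally high and integrated response B-score, plate-corrected, over 3 SD above library mean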
CHT activ conf: confirmation of human choline transporter (CHT) activators. shares compounds with CHT PAM. CHT-expressing cells, membrane potential dye fluorescence (FDSS); % of choline EC20–EC90 response window; HEK293 expressing CHT LV-AA mutant; choline added at its EC20. activation, % at 10 µM. 91% of 2,500 active;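 active = primary screen active, with duplicate mean activation above negative control mean plus 3 SD, cut at about 11% in these data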
HEK293 MP dye: activity in parental HEK293 cells lacking CHT; 62% of 2,500 active; ratio readout change at 10 µM, hits read low; membrane potential dye fluorescence (FDSS); measured after EC20 choline addition; shares compounds with CHT PAM;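 active = duplicate-averaged ratio beyond 3 SD from buffer wells, up or down, though filed actives are nearly all decreases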
Active calls of the source: *; i = inactive; · = no result shown. Only some compounds are listed: those with a hit (about 2.7% of all), similar ones and a draw of the others.

SMILES	ANO1 activ	CHT block	ANO1 block	IDE inh	IDE act	CHT PAM	CHT activ conf	HEK293 MP dye
Cc1ccsc1C(=O)C1CCCN(Cc2cccn2-c2ccc(Cl)cn2)C1 (centres undefined)	i	i	i	-4	3	16*	49*	i
Cc1ccnc2nc(C(=O)Nc3ccc(S(=O)(=O)N4CCCC4)cc3)nn12	i	i	i	1	2	9.9*	27*	-21*
COc1ccc(C2=NS(=O)(=O)N(C)C(C(=O)N(C)Cc3ccccc3)=C2)cc1OC	i	i	i	3	-3	i	·	·
CCc1nc2ccc(Cc3ccc4nc(CC)[nH]c4c3)cc2[nH]1	i	i	i	-3	0	7.1*	49*	-52*
Cc1cc(C)c2cc3c(N)c(C(=O)N4CCc5ccccc5C4)sc3nc2c1	i	i	i	0	1	6.4*	-7	i
CCOc1ccc(-n2c(-c3ccc(OC)cc3)c[n+]3c2CCCCC3)cc1	i	i	i	2	1	6.4*	41*	i
Cc1ccc(C(=O)CCC(=O)Nc2ccc(C)cn2)cc1	i	·	·	-4	2	·	·	·
Cc1cc(C(=O)CSCCCn2c(=O)[nH]c3ccccc32)c(C)n1C	i	i	i	1	1	i	·	·
Cc1nc2ccccc2c2oc(C(=O)N3CCN(C4CCCCC4)CC3)cc12	i	i	i	-1	-4	i	·	·
COc1ccc(N2CCN(C(=O)COCc3cc(-c4ccc5c(c4)OCO5)on3)CC2)cc1	i	i	i	-2	4	i	·	·
Brc1ccc2c(c1)OCCOCCOc1cc(Br)ccc1OCCOCCOCCO2	i	i	100*	0	7	14*	57*	i
CC1CCN(Cc2c(C(=O)N/N=C/c3ccc(C(C)(C)C)cc3)nnn2-c2nonc2N)CC1	i	i	i	0	3	7*	14*	i
Cn1c(=O)c2c(SCCN3CCOCC3)nc(C3CCCC3)nc2n(C)c1=O	i	i	i	-1	5	7.4*	42*	-30*
COCc1cc(C)nc(SCC[N+](C)(C)CC(=O)Nc2ccccc2)c1C#N	i	i	i	-6	-4	i	37*	-28*
Cc1ccc2c(c1)C(c1ccc(O)cc1)(c1ccc(O)cc1)C(=O)N2C	i	i	i	2	7	6.4*	1	i
CCc1ccc(-n2cc(-c3ccc(F)cc3)[n+]3c2SCCC3)cc1	i	i	i	-1	2	14*	82*	i
O=C(O)c1cc(N2C(=O)CCC2=O)ccc1Cl	i	i	i	1	6	i	·	·
COc1ccc(S(=O)(=O)N(C)C[C@H]2Oc3ccc(NC(=O)Cc4cn(C)c5ccccc45)cc3C(=O)N([C@@H](C)CO)C[C@@H]2C)cc1	i	·	·	0	3	·	·	·
CN(Cc1ccc(F)cc1)C(=O)C(c1ccccc1)c1ccccc1	i	i	i	2	2	i	37*	i
CCC(=O)c1ccc(OCC(=O)OCC(=O)NCCC2=CCCCC2)cc1	i	i	i	-6	1	i	·	·
COc1ccc(Cl)cc1NC(=O)CNc1ccccc1CN(C)C1CCCCC1	i	i	i	-6	3	i	·	·
Cc1cc(=O)n2c3ccccc3n(CC(O)CN3CCN(Cc4ccccc4)CC3)c2c1C#N (centres undefined)	i	i	i	4	4	7.6*	51*	-55*
O=C(NCCc1ccccc1F)C1CCC(=O)N(CCCN2CCCC2=O)C1 (centres undefined)	i	i	i	7	0	i	·	·
CCOC(=O)Cn1c2c(c(=N)c3ccccc31)CCC2	i	i	i	-6	2	i	65*	-51*
CCCCCC(=O)Cc1cc(O)cc2c1C(=O)Oc1cc(O)c(C(=O)O)c(CCCCC)c1O2	·	i	25*	-2	·	i	30*	-50*
SMILES	ANO1 activ	CHT block	ANO1 block	IDE inh	IDE act	CHT PAM	CHT activ conf	HEK293 MP dye
COCCN(C(=O)c1csnn1)C(C(=O)NC1CCCC1)c1ccccc1F (centres undefined)	i	i	i	-2	0	i	·	·
CCCn1c(=N)c(C#N)cc2c(=O)n3cccc(C)c3nc21	·	i	i	2	·	8.3*	49*	-38*
Cc1c(OC(C)C(=O)N2C[C@H]3C[C@@H](C2)c2cccc(=O)n2C3)ccc2c3c(c(=O)oc12)CCCC3 (some centres undefined)	i	i	i	2	-4	i	·	·
CCN1C(N(C)CCc2cccs2)=N[C@@H](c2ccccc2)C(C(=O)OC)=C1C	i	i	i	-4	0	13*	26*	i
CCCCN(CC(=O)Nc1c(C)cccc1CC)C(=O)SCC	i	i	i	3	3	9.1*	13*	i
CC[n+]1cc(-c2ccccc2)nc(N2CCOCC2)n1	i	i	i	1	-6	i	41*	-39*
Cc1noc(C)c1C(=O)OCC(=O)Nc1cc(Cl)ccc1Oc1ccccc1	i	i	i	-2	-2	6.7*	28*	i
CCCCC1CC(=O)NC1(C(=O)OCC)C(=O)OCC (centres undefined)	i	·	·	·	7	·	·	·
COc1ccc(NC2CCCN(C(=O)c3ccc4[nH]c(C)c(C)c4c3)C2)cc1 (centres undefined)	i	i	i	-1	1	i	·	·
CCOC(=O)c1c(C)n(-c2ccc(OC)cc2)c2ccc(O)c(CN(C)C)c12	i	i	i	-2	2	6.5*	9	-26*
Cc1cccn2c1nc(=S)n2C(=O)c1ccco1	i	i	i	9	-4	i	27*	-21*
NS(=O)(=O)c1ccc(CCNC(=O)CSc2nc3ccsc3c(=O)n2C2CC2)cc1	i	i	i	4	-6	i	·	·
COc1ccc(OCC(=O)N2c3ccccc3CC2C)c([N+](=O)[O-])c1 (centres undefined)	i	·	·	6	-2	·	·	·
CCN(C(=O)COC(=O)CCCc1c[nH]c2ccccc12)c1c(N)n(Cc2ccccc2)c(=O)[nH]c1=O	i	·	·	·	0	·	·	·
CCc1cc2c(N3CCN(c4ccccc4)CC3)ncnc2s1	i	i	25*	5	4	i	16*	i
COc1ccc(CCN2C(=O)c3ccccc3NC2c2cc(Cl)c(O)c(OC)c2)cc1 (centres undefined)	i	i	i	-7	-2	8.3*	24*	i
Cc1nnc(N2CCC(C(=O)N3CCCCC3)CC2)c2nn(-c3ccc(Cl)cc3)c(C)c12	i	i	i	5	1	i	39*	i
Cc1ccc2c(n1)sc1c(N)ncnc12	i	i	i	0	7	8.3*	53*	-32*

From PubChem
